# Assay outcomes as filed in PubChem.
# The entries come from a sample that favours hits as a whole.
# ERK EGF inh: EGF-driven ERK pathway inhibition. AID 1454. Potency, µM (doses to about 11.5 µM), for inactives: at the highest dose activity change, negative = inhibition, hits mostly inhibitors. 0.41% of 130,000 active. HEK293-V1b, EGF-stimulated phospho-ERK AlphaScreen; active means well fitted inhibition curve with a large enough effect;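 further: plate controls were stimulated vehicle wells for no effect and unstimulated vehicle basal for full effect; nearly all actives have a fitted effect of over 55% in size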
#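 Phospho-ERK1/2 measured by AlphaScreen (SureFire) after 5 min 25 nM EGF stimulation of V1b-expressing HEK293 cells preincubated 30 min at 37C with titrated compounds; data scaled to DMSO and EGF controls, Hill-fitted AC50.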
# * = called active by the depositor; [ ] = another dose, or the depositor's remark. Potency means the concentration at half of the fitted maximal effect.
SMILES,ERK EGF inh
Clc1cccc2c1Sc1ccccc1CC2N1CCNCC1 (stereo not given),28µM*
CCN(CC)Cc1c(O)ccc2c1O/C(=C\C=C\c1ccccc1)C2=O,-9%[57.5 µM]
O=C(CC1N=C(Cc2ccccc2)NNC1=O)N/N=C/c1ccc([N+](=O)[O-])cc1 (stereo not given),-9%
COc1ccc2c(c1)C(=O)[C@@H](OC(=O)Nc1cc(OC)c(OC)c(OC)c1)[C@H](c1ccc(OC)c(Br)c1)O2,-6%
O=C(c1cccc(F)c1)N1CCC2(CCN(Cc3cc(C(F)(F)F)cc(C(F)(F)F)c3)CC2)CC1,1%
CCc1c2c(nc3cccc(SC)c13)COC2,3%
Cc1c(Cl)cccc1NC(=O)CNCc1ccccc1F,-20%
C[C@@H](C(=O)Nc1ccc2ccccc2c1)[C@@H]1C[C@@]1(C)[C@@H](NS(=O)(=O)c1ccc(-c2ccccc2)cc1)c1ccccc1,-10%
O=C1/C(=C/c2ccc(O)c(O)c2)SC(=S)N1Nc1ccccc1,13µM*
Cc1ccc2c(c1)C(=O)c1c(C(=O)O)cccc1-2,3%
CCC/C=C(\CCC)C(NS(C)(=O)=O)c1ccccc1 (stereo not given),10%
Cc1nnc(SCC(=O)c2ccccc2F)n1Cc1ccccc1,-6%[57.5 µM]
CCN(CC)CCCNC1=C(Cl)C(=O)c2ccccc2C1=O,-9%[57.5 µM]
CC(C)C(NS(=O)(=O)c1c(Cl)cccc1Cl)C(=O)OCC(=O)c1c[nH]c2ccccc12 (stereo not given),25µM*
O=C(Nc1ccc(N2CCN(c3ccc(C(F)(F)F)cn3)CC2)nc1)c1cccs1,-4%[57.5 µM]
O=C1C(Cl)=C(N2CCN(c3ccccc3[N+](=O)[O-])CC2)C(=O)c2ccccc21,25µM*
c1cncc(N=c2scc(-c3cccc4ccccc34)n2CCCn2ccnc2)c1,7%
CCOC(=O)C1=C(SCC)c2cc3c(n2C1=O)CCCC3,25µM*
CCNc1nnc(CCn2nc(C)c(Br)c2C)s1,-6%
Cc1cccc(CNc2ncnc3ccc(-c4c(C)noc4C)cc23)c1,10%
Cc1ccc(C(=O)NCC(=O)OCC(=O)Nc2ccccc2C#N)s1,2%
O=C(N/N=C/c1cn(-c2ccccc2)nc1-c1cc2ccccc2o1)c1cccnc1,7.1µM*
O=C(NCc1cccc2ccccc12)[C@H]1C[C@@H]1[C@H](NP(=O)(c1ccccc1)c1ccccc1)c1ccccc1,-4%
O=C(O)CCC/C=C\CC1C2CCC(O2)C1CNNC(=O)Nc1ccccc1 (stereo not given),-11%
CN(C)c1ccc(/C=C/c2cccc[n+]2[O-])cc1,3%[57.5 µM]
SMILES,ERK EGF inh
CC1CCN(C2=C(NS(=O)(=O)c3ccc(Cl)cc3)C(=O)c3ccccc3C2=O)CC1,16µM*
CSc1nnnn1-c1ccc(Cl)cc1,-7%
CCCCNc1nc(C)nc2c1nc(-c1ccccc1)n2CCCN(C)C,0%
O=C(/C=C/c1ccco1)N(c1ccccn1)c1ccccn1,-6%
Cc1noc(C)c1C(=O)N1CCC2(CC1)CN(c1cccc(-c3ccccc3)c1)C2,17%
COc1ccc(/C(=C/Nc2cccc(Br)c2)C(C)=O)cc1OC,2%
CC(C1CCCC(=O)C1)[N+](=O)[O-] (stereo not given),-10%
Oc1[nH]c2ccccc2c1N=Nc1ccccc1,5%[57.5 µM]
COCC(=O)N1CCC2(CC1)CN(c1cccc(-c3ccccc3)c1)C2,-15%
CC(C)CSc1ccc(S(=O)(=O)NCC(=O)O)cc1[N+](=O)[O-],-8%
Cc1ccccc1OCC(=O)OCC(=O)NCC1CCCO1 (stereo not given),-3%
O=C(O)c1cccc(Nc2nc(-c3cccnc3)nc3ccccc23)c1,12%
Cc1cc(C)[n+]2[nH]c(N)c(N=Nc3ccccc3)c2n1,4%[57.5 µM]
CC/C=C\C/C=C\C/C=C\C/C=C\C=C\C(O)CCCC(=O)O (stereo not given),4%
NC(=O)c1ccc[n+]([C@@H]2OC(COP(=O)([O-])OP(=O)(O)OCC3OC(n4cnc5c(N)ncnc54)C(OP(=O)(O)O)C3O)C(O)C2O)c1 (stereo not given in full),1%
COC(=O)c1ccc(C(NC(=O)OCc2ccccc2)/C(F)=C/[C@@H](C)C(=O)NCc2cc(C)on2)cc1 (stereo not given in full),0%
COc1ccc(CCN=Cc2c(C)[nH]n(-c3ccc([N+](=O)[O-])cc3)c2=O)cc1OC,-7%
